In paper PMC11574364:

Legend:
Assay in all cases: protein domain microarray probed with biotinylated miRNA; Domain array: 20 mM Tris-HCl pH 7.4, 200 mM KCl, 0.2 mM EDTA, 0.05% NP40, 2 ug/ul heparin, overnight 4 C. ORF array: PBS pH 7.0 with RNase inhibitor, 100 ng RNA; high values mean tight binding
Settings in all cases: ssRNA
[1] = biological target: T1, ADARB2(2) (Homo sapiens, UniProt Q9NS39)
T1 sequence: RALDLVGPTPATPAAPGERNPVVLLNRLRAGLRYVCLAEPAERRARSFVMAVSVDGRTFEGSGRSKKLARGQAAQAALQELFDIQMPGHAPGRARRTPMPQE

[2] = biological target: FBP3(1-4) (Homo sapiens, UniProt Q96I24)
[3] = biological target: IGF2BP3(3-4) (Homo sapiens, UniProt O00425)
[4] = biological target: T2, DGCR8 (Homo sapiens, UniProt Q8WYQ5)
T2 sequence: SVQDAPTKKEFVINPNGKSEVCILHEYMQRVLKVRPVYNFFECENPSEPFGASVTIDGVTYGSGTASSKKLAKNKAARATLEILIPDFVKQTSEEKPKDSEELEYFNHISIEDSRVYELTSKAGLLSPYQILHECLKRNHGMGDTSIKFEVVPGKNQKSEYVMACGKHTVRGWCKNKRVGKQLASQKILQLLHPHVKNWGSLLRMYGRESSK

[5] = biological target: T3, QKI (Homo sapiens, UniProt Q96PU8)
T3 sequence: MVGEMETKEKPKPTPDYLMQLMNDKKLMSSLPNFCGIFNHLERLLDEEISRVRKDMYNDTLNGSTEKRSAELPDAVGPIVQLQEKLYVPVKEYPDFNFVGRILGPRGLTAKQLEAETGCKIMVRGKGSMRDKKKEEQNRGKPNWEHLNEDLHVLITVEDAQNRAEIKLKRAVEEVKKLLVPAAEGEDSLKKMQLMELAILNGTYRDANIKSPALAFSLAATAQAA

Chain of IGF2BP3(3-4) (O00425 387-579): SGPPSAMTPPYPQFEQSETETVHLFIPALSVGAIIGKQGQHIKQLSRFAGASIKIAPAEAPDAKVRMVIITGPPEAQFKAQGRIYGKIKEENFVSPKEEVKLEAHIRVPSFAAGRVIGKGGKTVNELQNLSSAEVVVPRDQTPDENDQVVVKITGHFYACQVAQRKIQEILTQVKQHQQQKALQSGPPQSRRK
Chain of FBP3(1-4) (Q96I24 57-441): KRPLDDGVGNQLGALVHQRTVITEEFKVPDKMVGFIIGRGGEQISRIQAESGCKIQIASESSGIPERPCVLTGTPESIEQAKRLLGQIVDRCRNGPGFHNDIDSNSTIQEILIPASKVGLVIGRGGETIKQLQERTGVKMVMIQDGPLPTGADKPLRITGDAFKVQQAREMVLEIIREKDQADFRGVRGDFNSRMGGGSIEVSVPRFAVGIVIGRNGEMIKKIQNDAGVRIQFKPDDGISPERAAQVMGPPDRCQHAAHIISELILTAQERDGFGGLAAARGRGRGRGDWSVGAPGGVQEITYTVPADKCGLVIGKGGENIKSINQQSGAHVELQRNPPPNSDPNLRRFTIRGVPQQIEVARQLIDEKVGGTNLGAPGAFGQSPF

Row | Sequence | binding signal [1] | binding signal [2] | binding signal [3] | binding signal [4] | binding signal [5]
1 | AGAGGUAGUAGGUUGCAUAGUU | 23.8 ± 11.5 fluorescence intensity | 63.6 ± 6.09 fluorescence intensity | 64.5 ± 3.37 fluorescence intensity | 130 ± 1.15 fluorescence intensity | 33.1 ± 1.25 fluorescence intensity
2 | UGAGGUAGUAGGUUGUAUGGUU | 59.45 ± 0.594 fluorescence intensity | 77.1 ± 5.85 fluorescence intensity | 96.125 ± 0.0778 fluorescence intensity | 110 ± 8.32 fluorescence intensity | 33.2 ± 5.98 fluorescence intensity
3 | UGAGGUAGUAGGUUGUAUAGUU |  | 38 ± 4.14 fluorescence intensity | 29.1 ± 0.552 fluorescence intensity | 38.6 ± 3.32 fluorescence intensity | 20.4 ± 2.35 fluorescence intensity
4 | CAGUGCAAUGAUGAAAGGGCAU | 32.5 ± 3.78 fluorescence intensity | 52.55 ± 0.495 fluorescence intensity | 53.6 ± 2.39 fluorescence intensity | 102 ± 2.74 fluorescence intensity | 37.7 ± 8.53 fluorescence intensity
5 | UGAGGUAGUAGGUUGUGUGGUU | 85.94 ± 0.24 fluorescence intensity | 107 ± 3.19 fluorescence intensity | 169 ± 5.85 fluorescence intensity | 212.8 ± 0.537 fluorescence intensity | 66.4 ± 1.27 fluorescence intensity
